# hgDAF12 agonist: hgDAF-12 agonism, primary luciferase screen; HEK293 GAL4-hgDAF12 UAS-luciferase reporter, agonist luminescence; normalized to butyrate control; activation, % at 6.8 µM; actives 1.8% (n = 370,000); AID 687014;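 active = activation above a cutoff set at the mean of all screened compounds plus 3 SD, cut at about 10% in these data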;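 also: 0% = DMSO wells and 100% = sodium butyrate wells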
# DAX1 inh-1: blocks DAX1 repression of SF-1 activated StAR promoter; AID 652010; HEK293T StAR-luciferase reporter, SF-1/DAX-1 repression relief; actives 1.1% (n = 370,000); inhibition, % at 6.8 µM;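 active = inhibition above the mean over all tested compounds plus 3 SD, cut at about 3.6% in these data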;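 also: 0% = DAX-1 cells with DMSO and 100% = cells lacking DAX-1 with DMSO; higher inhibition means more luminescence from relief of DAX-1 repression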
# hcDAF12 agonist: activators of H. contortus DAF-12 nuclear receptor; HEK293 hcDAF-12 lit1-tk-luc reporter, luminescence; 0% DMSO, 100% Δ7-dafachronic acid; AID 652067; actives 1.4% (n = 370,000); activation, % at 6.8 µM;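 active = activation above the mean of all tested compounds plus 3 SD, cut at about 5.5% in these data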;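 also: 100% = response to 3 µM Δ7-dafachronic acid high control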
# ssDAF-12 act: activators of S. stercoralis DAF-12 nuclear receptor; HEK293 ssDAF-12/GRIP1 lit1-tk-luc reporter, luminescence; % of 3 µM dafachronic acid response; activation, % at 6.8 µM; actives 1% (n = 370,000); AID 652126;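 active = activation above the mean over all tested compounds plus 3 SD, cut at about 0.9% in these data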;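 also: 0% = DMSO-only wells and 100% = 3 µM delta7-dafachronic acid wells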
# SMARCA2 activ: SMARCA2 function activation, primary screen; MG213 cells, MMTV-luciferase reporter, dexamethasone, overnight; activation, % at 9.1 µM; actives 1% (n = 370,000); in the data active = activation above about 7.8%;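 also: 0% = vehicle wells and 100% = reference activator wells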
# DAX1 inh-2: NR0B1 (DAX1) inhibition; P51843; HEK293 Gal4-DAX1 luciferase reporter, luminescence; inhibition, % at 6.75 µM; actives 0.99% (n = 340,000); AID 504766;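 active = inhibition above the mean over all tested compounds plus 3 SD, cut at about 4.2% in these data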;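 also: 0% = DAX1-transfected cells with DMSO and 100% = empty-vector control cells with DMSO; inhibition shows as a rise in luminescence from relieved DAX1 repression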
# Target sequence (P51843 207-470 limits assumed): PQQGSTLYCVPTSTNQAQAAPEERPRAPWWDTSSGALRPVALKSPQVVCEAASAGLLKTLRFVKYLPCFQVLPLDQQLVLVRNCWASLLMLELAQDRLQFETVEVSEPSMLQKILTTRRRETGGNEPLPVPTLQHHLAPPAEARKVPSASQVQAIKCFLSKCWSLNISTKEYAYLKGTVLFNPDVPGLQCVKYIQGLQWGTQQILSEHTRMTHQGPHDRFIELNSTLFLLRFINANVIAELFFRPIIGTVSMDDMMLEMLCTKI
# SMARCA2 act conf: SMARCA2 activation, confirmation screen; MG213 cells, MMTV-luciferase with dexamethasone, luminescence, overnight; MG213 cells expressing E1A, Rb sequestered; DMSO wells 0%, reference activator 100%; actives 30% (n = 3,500); activation, % at 9.1 µM; shares compounds with SMARCA2 activ;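 active = activation above its plate's cutoff, the mean activation of tested wells plus 3 SD, cut at about 7.9% in these data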
# GAL4-VP16 Luc: counter-screen for SMARCA2 activators: GAL4-VP16 luciferase reporter activation; shares compounds with SMARCA2 activ; HEK293 GAL4-VP16 pG5luc reporter, luciferase luminescence; scaled: DMSO wells 0%, SAHA wells 100%; activation, % at 9.1 µM; actives 41% (n = 3,500);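 active = activation above the solvent-only control well mean plus 3 SD, averaged across control plates, cut at about 5.2% in these data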
# Numbers without * were called inactive; nt = not tested or not shown. The list is not random: actives were taken first. Their share in the collection is about 4.8%.
SMILES,hgDAF12 agonist,DAX1 inh-1,hcDAF12 agonist,ssDAF-12 act,SMARCA2 activ,DAX1 inh-2,SMARCA2 act conf,GAL4-VP16 Luc
Cc1cc(=O)oc(C)c1C(=O)NNC(=O)C1(C)CC1Br (stereo unspecified),-2,0,1,-1,8.9*,2,3,0
O=C(COC(=O)c1cc(Br)c(Br)s1)NCCC1=CCCCC1,0,0,0,-2,9.3*,-2,-3,2
COc1ccc(OCc2cc(C(=O)NC(C)c3cnn(C)c3)no2)c(Cl)c1 (stereo unspecified),4,0,1,-1,6,1,nt,nt
Cc1occc1C(=O)Nc1ccccc1NC(=O)c1ccoc1C,-2,0,2,-1,-2,0,nt,nt
O=C(O)c1ccc(NS(=O)(=O)c2cccc3cccnc23)cc1,-4,1,0,-1,1,2,nt,nt
Cc1cc(C(=O)NCCC2=CCCCC2)c(C)o1,7,3,3,0,11*,3,20*,12*
Cc1ccc(/C=C2\SC(=S)N(CCCC(=O)N3CCOCC3)C2=O)cc1,-3,-2,-4,-2,-5,-1,nt,nt
NC(=O)c1ccccc1N/C=C/C(=O)c1ccco1,9,2,3,0,4,2,nt,nt
COCCN1CCCc2nc(-c3ccc(Br)cc3)ccc21,11*,4.0*,1,0,11*,nt,7,7.8*
CCn1cnc2sc(C(=O)Oc3cccc(C)c3)c(C)c2c1=O,0,0,-2,-1,11*,2,7,4
Cc1cc(C(=O)N/N=C/c2cccc(Cl)c2Cl)no1,7,0,1,-1,11*,1,4,8.8*
COc1ccc(C(=O)NC(=S)NNC(=O)c2cnccn2)cc1,-1,0,4,0,33*,1,-3,1
Cc1oc(=O)c(NC(=O)c2cccc(Cl)c2)cc1C(=O)c1ccccc1,3,1,3,0,8.6*,0,2,10*
CN(C)C(=O)c1c([N+](=O)[O-])c(C(C)(C)C)nn1C,1,0,0,-1,0,0,nt,nt
CN(C)c1ccc(/C=C/c2ccncc2)cc1,8,1,4,-1,1,0,nt,nt
Cc1ccc(OCc2cc(C(=O)NCCc3cccnc3)no2)cc1C,1,-1,0,-1,0,0,nt,nt
O=C(COC(=O)/C=C/c1ccc(Cl)cc1Cl)NCC1CCCO1 (stereo unspecified),1,1,1,-1,8.7*,0,2,0
CCOC(=O)C1(CCOC)CCN(Cc2ccc3nonc3c2)CC1,0,0,-1,-1,-1,-1,nt,nt
O=S(=O)(c1ccc(C(F)(F)F)cc1)N1CCCc2nc(-c3ccc(Br)cc3)ccc21,4,0,0,0,15*,nt,-3,5
O=C(NCCC1=CCCCC1)c1coc(=O)c(Br)c1,-1,0,-1,-1,20*,1,-1,5.5*
N#Cc1cnc(Nc2nc3ccccc3o2)nc1-c1ccccc1,-1,-1,0,-1,-1,-1,nt,nt
O=c1c(-c2ccc(F)cc2)coc2cc(O)ccc12,9,3,5,-1,12*,2,5,11*
CCOC(=O)/C(C#N)=C/c1c(N2CCN(c3ccccc3)CC2)nc2ccccn2c1=O,10,2,3,0,9.9*,0,7,4
COc1ccc(OCc2cc(C(=O)NC(C)Cc3cccnc3)no2)c(Cl)c1 (stereo unspecified),1,-1,-2,-1,-4,-1,nt,nt
Cc1ccc2nc(SCCC(=O)O)cc(C)c2c1,-3,0,0,-1,-2,0,nt,nt
SMILES,hgDAF12 agonist,DAX1 inh-1,hcDAF12 agonist,ssDAF-12 act,SMARCA2 activ,DAX1 inh-2,SMARCA2 act conf,GAL4-VP16 Luc
Cc1nc2cc(C)c(C)cc2o1,-5,0,0,-1,0,0,nt,nt
Cc1cc(CN2CCCC(C(=O)Nc3ccc(-c4nc5ccccc5[nH]4)cc3)C2)n[nH]1 (stereo unspecified),5,2,0,-1,10.0*,0,2,5.5*
CCc1c(-c2ccccc2)nc2sc3c(c2c1N)CCCC3,2,1,1,0,1,2,nt,nt
Cc1ccc(P(=O)(CC(=O)O)c2ccc(C)cc2)cc1,2,0,-1,-1,1,1,nt,nt
Cc1ccc(C)c(-c2nc3ccc(N)cc3[nH]2)c1,-1,0,-1,-1,-4,3,nt,nt
O=C(NCc1ccccc1)C12CC3CC(CC(Cl)(C3)C1)C2,1,0,-1,-2,2,nt,nt,nt
COc1ccc(-c2ccc3c(n2)CCCN3Cc2ccccc2C(F)(F)F)cc1,8,4.2*,2,-1,8.2*,nt,3,5.8*
O=C(NCCC1=CCCCC1)NC1CCCCC1,11*,3,4,0,8.7*,1,8.1*,8.7*
Cc1ccc(C(=O)N/C(=C/c2ccco2)C(=O)NCC2CCCO2)cc1 (stereo unspecified),0,0,-1,-1,9.9*,1,2,1
O=C(NCCc1ccccc1)c1coc(=O)c(Br)c1,-1,0,-1,-1,27*,1,-9,5
O=C(CN1C(=O)CSc2ccccc21)Nc1ccc2c(c1)OCCO2,2,1,5,-1,1,1,nt,nt
O=C1c2ccccc2C(=O)N1CCC(=O)N1CCc2ccccc21,3,0,0,-1,-1,1,nt,nt
COc1ccc(N2CCN(C(CNS(=O)(=O)c3ccc4c(c3)OCCO4)c3ccco3)CC2)cc1 (stereo unspecified),-4,-2,-3,-1,-1,-2,nt,nt
CC(=O)Nc1ccc(-c2cc(-c3ccccc3)nc(-c3ccccc3)n2)cc1,0,0,2,-1,-2,0,nt,nt
O=C(Cn1cc2c(n1)CCCCC2)Nc1ccccc1Br,0,0,-1,-1,0,0,nt,nt
O=C1[C@H]2[C@H](C=CC[C@H]2C(=O)N2CCN(c3ccccc3)CC2)CCN1Cc1ccccc1,-2,0,-2,-1,0,0,nt,nt
O=C1CCCCC1Sc1nnc(Nc2ccccc2)s1 (stereo unspecified),11*,2,1,-1,8.8*,4,1,7.7*
COc1ccc(C(=O)NC(=S)NCC2CCCO2)cc1 (stereo unspecified),2,0,1,0,11*,1,2,4
